Test results taken from PubChem BioAssay (NCATS).
Inconclusive results are not listed. Calls of active or inactive are those of the source. Calls come from the whole dose curve; as a rule, active = well fitted cell-killing curve with a large enough effect; inconclusive = small, poorly fitted or top-dose-only effect, or effect the other way; inactive = no such curve, though single readings can be large or run the other way.

assay: Viability qHTS for spleen associated tyrosine kinase inhibitor (SYKi) naive MV4-11 cells (AID 1963823); conditions: MV4-11 AML viability, CellTiter-Glo luminescence, 72 h; series mostly up to 45 µM; viability (% of control): at the top concentration; note: nearly all actives have a fitted effect of over 40% in size
In short: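 SYK inhibitor-naive MV4-11 cells, 500 per well, exposed to compounds for 72 hr at 37 C, 5% CO2. Viability read as CellTiter-Glo luminescence after 10 min at room temperature.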
Potency is the fitted concentration of half-maximal effect.

| SMILES | Potency | viability (% of control) |
| --- | --- | --- |
| CCC(C)n1cc(C)c2c(C(=O)NCc3c(C)cc(C)[nH]c3=O)cc(-c3ccc(N4CCNCC4)nc3)cc21 (stereo not given) | 13000 nM (active) | – |
| C[C@H]1[C@H](C)CC[C@]2(C(=O)O[C@@H]3O[C@H](CO)[C@@H](O)[C@H](O)[C@H]3O)CC[C@]3(C(=O)O)C(=CCC4[C@@]5(C)CC[C@H](O[C@@H]6O[C@H](CO)[C@@H](O)[C@H](O)[C@H]6O)C(C)(C)C5CC[C@]43C)[C@H]12 (stereo not given in full) | – | 69.7% [at 9.25 µM] (inactive) |
| COC(=O)CC1OC(C)C2=C(O)c3c(O)cccc3C(=O)C23OC13 (stereo not given) | 1140 nM (active) | – |
| C=C[C@H]1C(O[C@@H]2O[C@H](CO)[C@@H](O)[C@H](O)[C@H]2O)OC=C2C(=O)N3CCc4c([nH]c5ccccc45)C3CC21 (stereo not given in full) | – | 65.7% [at 17.3 µM] (inactive) |
| C1CCN2CC3C[C@@H](CN4CCCC[C@@H]34)[C@H]2C1 | – | 99.2% (inactive) |
| CC(=O)N[C@H]1[C@H](O[C@H]2CC[C@@]3(C)C(CC[C@]4(C)C3CC=C3[C@@H]5CC(C)(C)CC[C@]5(C(=O)OC5OCC(O)C(O)C5O)CC[C@]34C)C2(C)C)O[C@H](COC2OC(C)C(O)C(OC3OC(C)C(O)C(O)C3O)C2O)[C@@H](O)[C@@H]1O (stereo not given in full) | – | 83.4% [at 9.25 µM] (inactive) |
| C/C=C/C=C/[C@@H]1O[C@](O)([C@H](CC)C(=O)NC/C=C/C=C(\C)[C@@H](OC)[C@@H](C)C2OC(/C=C/C=C/C=C(\C)C(=O)c3c(O)cc[nH]c3=O)[C@H](O)[C@@H]2O)[C@H](O)[C@H](O)C1(C)C (stereo not given in full) | – | 89% [at 17.3 µM] (inactive) |
| COc1cc(C(=O)OC[C@@]2(O)CO[C@@H](O[C@H]3[C@H](Oc4ccc(O)cc4)O[C@H](CO)[C@@H](O)[C@@H]3O)[C@@H]2O)cc(OC)c1O | – | 68.6% [at 17.3 µM] (inactive) |
| O=C(O)/C=C/c1ccc2occc2c1O[C@@H]1O[C@H](CO)[C@@H](O)[C@H](O)[C@H]1O | – | 78.7% (inactive) |
| CC(=O)O[C@H]1CC(C)(C)CC2[C@@]13[C@H](O)C[C@]1(C)[C@@]2(CCC2[C@@]4(C)CC[C@H](O[C@@H]5OC[C@H](O[C@@H]6O[C@H](CO)[C@@H](O)[C@H](O)[C@H]6O[C@@H]6OC[C@@H](O)[C@H](O)[C@H]6O)[C@H](O)[C@H]5O[C@@H]5O[C@H](CO)[C@@H](O)[C@H](O)[C@H]5O)C(C)(C)C4CC[C@]21C)O[C@@H]3O (stereo not given in full) | 873 nM (active) | – |
| CC(C)=CCC[C@](C)(O[C@@H]1O[C@H](CO)[C@@H](O)[C@H](O)[C@H]1O)[C@H]1CC[C@]2(C)[C@@H]1[C@H](O)CC1[C@@]3(C)CC[C@H](O)C(C)(C)C3[C@@H](O[C@@H]3O[C@H](CO)[C@@H](O)[C@H](O)[C@H]3O)C[C@]12C (stereo not given in full) | – | 95.8% [at 17.3 µM] (inactive) |
| CC(C)=CCC(O)[C@](C)(O)C1[C@H](O)C[C@@]2(C)C3CC=C4C(C[C@H](O)[C@@H](O[C@@H]5O[C@H](CO)[C@@H](O)[C@H](O)[C@H]5O)C4(C)C)[C@]3(C)C(=O)C[C@]12C (stereo not given in full) | – | 68.7% [at 17.3 µM] (inactive) |
| C(#Cc1nc2ncccc2nc1OCCN1CCCC1)c1ccccc1 | 651 nM (active) | – |
| CC(C)C1(O[C@@H]2O[C@H](CO)[C@@H](O)[C@H](O)[C@H]2O)CC=C(CO)CC1 (stereo not given in full) | – | 77.9% (inactive) |
| O=C1C[C@@H](c2ccc(O)cc2)Oc2cc(O)ccc21 | 11600 nM (active) | – |
